Experiment [1] is described as follows: P-glycoprotein substrates identified in KB-3-1 adenocarcinoma cell line, qHTS therapeutic library screen (AID 1346986). Also: nearly all actives have a fitted effect of over 60% in size.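 Also: potency is for cytotoxicity meaning loss of cell viability.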 An outline of the steps: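 Viability read by CellTiter-Glo after 72 h compound exposure in dose-response of KB-3-1 and KB-8-5-11 (P-gp-high) cells. Hits needed AC50 < 10 uM, >50% maximum response and curve class -1.1 to -2.4. Cherry-picks retested ± tariquidar, including pcDNA/MDR-19 HEK-293 pair.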
(In general: qHTS replaces the single test concentration by a dilution series.)

Experiment [2] in a line: P-glycoprotein substrates identified in KB-8-5-11 adenocarcinoma cell line, qHTS therapeutic library screen (AID 1346987). Also: nearly all actives have a fitted effect of over 65% in size. As to activity change, negative = cytotoxicity: series mostly up to about 44 µM. An outline of the steps:
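Compounds are pinned in dose-response onto KB-8-5-11 cells (500 cells/well, colchicine-free medium) and left 72 h at 37 degree C. CellTiter-Glo luminescence then yields AC50 values.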

Records with an inconclusive call do not appear. Where a call stands in place of a potency, no number is given. Values without a mark were called inactive. Activity calls are given as the source filed them. Calls follow the shape of the dose curve; as a rule, active = well fitted curve in the direction sought with a large enough effect; inconclusive = small, poorly fitted or top-dose-only effect, or another doubt; inactive = no such curve, though single readings can be large; an effect the other way counts as inactive or inconclusive. Where a SMILES comes first, the peptide text is derived from it. Bridges are numbered along the chain shown (N, C = ends). [ ]: non-standard residue; d: D form. dPhe(4-Cl) = N[C@H](Cc1ccc(Cl)cc1)C(=O)O; d2Nal = N[C@H](Cc1ccc2ccccc2c1)C(=O)O; NMeY = CN[CH](Cc1ccc(O)cc1)C(=O)O; dCit = NC(=O)NCCC[C@@H](N)C(=O)O; d3Pal = N[C@H](Cc1cccnc1)C(=O)O
Potency is read from the fitted curve at half-maximal effect.

With `CC(=O)OC1C[C@@]2(C)[C@@H](CC[C@@H](C)[C@]23Cc2c(O)cc4c(c2O3)CNC4=O)C(C)(C)[C@@H]1O` (stereo partly drawn), the Potency entry in experiment [1] and in experiment [2] was “inactive” in each case.
Consider `CC1=C2C(O)C(=O)OC(c3ccoc3)C2(C)CCC1O` (stereo not drawn), for which the Potency entry in experiment [1] and in experiment [2] was “inactive” each time.
With `CC(C)C[C@H](CC(=O)NO)C(=O)N[C@H](C(=O)N[C@@H](C)C(=O)NCCN)C(C)(C)C`, in experiment [1], the outcome was “inactive [at 9.29 µM]”. Further, the activity change, negative = cytotoxicity in experiment [2] is 2.84% [at 9.29 µM].
As for `Cc1c(CN2CCN(C(=O)C(C)O)CC2)sc2c(N3CCOCC3)nc(-c3cnc(N)nc3)nc12` (stereo not drawn), the Potency in experiment [1] is 259 nM (active); in experiment [2], 0.82 µM (active).
For `C=C1C(=O)OC2CC3(C)C(CC12)C(C)=CC(O)C3OC(C)=O` (stereo not drawn), in that order: “inactive” and “inactive”.
On the same counts, the results for `CC(=O)OC1CC2C3(C)CCC(OC(=O)CC(=O)O)C(C)(C)C3CCC2(C)C2(C)CCC(C3(C)CCC(=O)O3)C12` (stereo not drawn) are “inactive” and “inactive”.
For `CC(C)(C)NS(=O)(=O)c1cncc(-c2cc(F)c3nc(N)nn3c2)c1`, in that order: “inactive” and “inactive”.
Turning to `COc1cc2c(c(OC)c1CC=C(C)C)C[C@H](c1ccc(O)cc1O)CO2`, the Potency entry in experiment [1] and in experiment [2] was “inactive” each time.
Regarding `OC[C@H]1O[C@@H](O[C@H]2[C@H](OCCc3ccccc3)O[C@H](CO)[C@@H](O)[C@@H]2O)[C@H](O)[C@@H](O)[C@@H]1O`, the Potency entry in experiment [2] is “inactive”.
The same measure, in the same setting: next, `C[C@H]1[C@H](O)O[C@@H]2O[C@@]3(C)CC[C@H]4[C@H](C)CC[C@@H]1[C@@]24OO3`: 11.6 µM (active); `CC(C)(C)c1ccc(S(=O)(=O)NCc2ccc(C(=O)Nc3cccnc3)cc2)cc1`: 1.16 µM (active); `CNCc1ccc(-c2cc(-c3nc(-c4ccc(S(=O)(=O)C(C)C)cc4)cnc3N)on2)cc1`: 1.3 µM (active).
The same measure, in the same setting: then `C/C1=C\CCC2=C[C@@H](OC2=O)c2c(C)coc2C1`, with “inactive”; and `Cc1cc(NC(=O)Nc2ccc(F)c(F)c2)n(-c2ccccc2)n1`, with “inactive”.
As to `CC(=O)N1CCc2ccc(O)c(OC3OC(COC4OCC(O)(CO)C4O)C(O)C(O)C3O)c2C1Cc1ccc(O)cc1` (stereo not drawn), the Potency result in experiment [2] is “inactive”.
Take `CC1OC(OC2C(CO)OC(OCC3OC(OC(=O)C45CCC(C)(C)CC4C4=CCC6C7(C)CCC(OC8OC(CO)C(O)C(OC9OC(CO)C(O)C(O)C9O)C8O)C(C)(C)C7CCC6(C)C4(C)CC5)C(O)C(O)C3O)C(O)C2O)C(O)C(O)C1OC1OC(CO)C(O)C(O)C1O` (stereo not drawn): in experiment [2], the activity change, negative = cytotoxicity is 9.79% [at 9.29 µM].
As to `CCCCc1nc2cc(/C=C/C(=O)NO)ccc2n1CCN(CC)CC`, the Potency in experiment [2] is 3.26 µM (active).
The same measure, in the same setting: next, `CC1(C)CCC[C@@]2(C)C1[C@H](OC(=O)/C=C/C=C/C(=O)O)C=C1COC(=O)[C@@]12O` (stereo partly drawn): “inactive”.
Same read-out and setting: then `CC1=CC(=O)[C@]2(O[C@@H]3O[C@@H](C)[C@H](O)[C@@H](O)[C@H]3OC(=O)/C=C/c3ccccc3)C=CO[C@@H](O[C@@H]3O[C@H](CO)[C@@H](O)[C@H](O)[C@H]3O)[C@H]12`, with “inactive”.
Same read-out and setting: next, `COc1ccc2nc(S(=O)(=O)Cc3ncc(C)c(OC)c3C)[nH]c2c1`: “inactive”.
As for `CNC(=O)c1ccccc1Nc1nc(Nc2ccc(N3CCNCC3)cc2)ncc1Cl`, the Potency in experiment [2] is 0.461 µM (active).
On to `C/C=C1\[C@H](O[C@@H]2O[C@H](CO)[C@@H](O)[C@H](O)[C@H]2O)OC=C2C(=O)OCCc3ccc(O)c(c3)Oc3ccc(cc3)CCOC(=O)C[C@H]21`, for which the Potency result in experiment [2] was “inactive”.
In the case of `OC/C=C/c1ccc(O[C@@H]2O[C@H](CO)[C@@H](O)[C@H](O)[C@H]2O)cc1`, the Potency entry in experiment [2] was “inactive”.
Consider `CC1(C)CC[C@]2(C(=O)OC3OC(CO)C(O)C(O)C3O)CC[C@]3(C)C(=CCC4[C@@]5(C)CC[C@H](OC6OC(C(=O)O)C(O)C(OC7OC(CO)C(O)C(O)C7O)C6O)C(C)(C)C5CC[C@]43C)C2C1` (stereo partly drawn), for which the outcome in experiment [2] was “inactive [at 9.29 µM]”.
Turning to `COc1ccc(/C=C/C(=O)O[C@H]2[C@H](O[C@H]3[C@@H]4C=CO[C@@H](O[C@@H]5O[C@H](CO)[C@@H](O)[C@H](O)[C@H]5O)[C@@H]4[C@@]4(CO)O[C@@H]34)O[C@@H](C)[C@H](O)[C@H]2OC(C)=O)cc1`, in experiment [2], the Potency result is “inactive”.
On to `CC(O)/C=C/C1C(C)C(O[C@@H]2O[C@H](CO)[C@@H](O)[C@H](O)[C@H]2O)C(O)CC1(C)C` (stereo partly drawn), for which, in experiment [2], the Potency entry was “inactive”.
Same read-out and setting: then `CC1CCC23COC(=O)C2=CC(O)CC3C1(C)CCC1=CC(O)OC1=O` (stereo not drawn), with “inactive”; and `Nc1nc(Nc2ccc(S(N)(=O)=O)cc2)n(C(=S)Nc2c(F)cccc2F)n1`, with 1.16 µM (active); and `C=C(C)C1CCC2(C(=O)O)CCC3(C(=O)O)C(CCC4C5(C)CCC(O)C(C)(C(=O)O)C5CCC43C)C12` (stereo not drawn), with “inactive”.
Same read-out and setting: next, `CCC(C)C(=O)OC1CC(O)C23C4OCC5(C(O)CC2C1(C)C(O)O4)C3C(=O)C(O)C1(C)C(O)(c2ccoc2)CC2OC251` (stereo not drawn): “inactive”; `C=C1CCC[C@]2(C)CC[C@@H](C(=C)C(=O)O)[C@H](O)[C@@H]12`: “inactive”.
On to `C[C@@H]1O[C@@H](O[C@H]2[C@H](O)[C@@H](O)[C@H](O[C@H]3[C@H](O[C@H]4CC[C@@]5(C)C(=CC[C@@H]6C5CC[C@]5(C)[C@@H]7[C@H](C[C@@H]65)O[C@]5(CC[C@@](C)(CO[C@@H]6O[C@H](CO)[C@@H](O)[C@H](O)[C@H]6O)O5)[C@H]7C)C4)O[C@H](CO)[C@@H](O)[C@@H]3O)O[C@@H]2CO)[C@H](O)[C@H](O)[C@H]1O` (stereo partly drawn), for which, in experiment [2], the activity change, negative = cytotoxicity was 4.84% [at 9.29 µM].
Consider `COc1ccc(C(=O)C2CCN(CC(=O)N(Cc3nc4c(c(=O)[nH]3)COCC4)CC3CC3)CC2)cc1`, for which the Potency result in experiment [2] is “inactive”.
Take `C[C@@H]1O[C@@H](O[C@H]2[C@H](OC(=O)[C@]34CCC(C)(C)C[C@H]3C3=CCC5[C@@]6(C)C[C@H](O)[C@H](O[C@@H]7O[C@H](CO)[C@@H](O)[C@H](O)[C@H]7O)[C@@](C)(CO)C6[C@H](O)C[C@@]5(C)[C@]3(C)C[C@H]4O)OC[C@H](O)[C@@H]2O)[C@H](O)[C@H](O)[C@H]1O[C@@H]1OC[C@@H](O)[C@H](O[C@H]2OC[C@](O)(CO)[C@H]2O)[C@H]1O` (stereo partly drawn): the activity change, negative = cytotoxicity in experiment [2] was 4.28% [at 9.29 µM].
Regarding `C/C=C/c1ccc(O[C@@H]2O[C@H](CO)[C@@H](O)[C@H](O)[C@H]2O)c(OC)c1`, the Potency result in experiment [2] is “inactive”.
Take `C=CC(=O)Nc1cc(Nc2ncc(Cl)c(-c3c[nH]c4ccccc34)n2)c(OC)cc1N(C)CCN(C)C`: the Potency in experiment [2] is 5.17 µM (active).
For the molecule `Cc1ccccc1NC(=O)Nc1ccc(CC(=O)N(C)[C@@H](CC(C)C)C(=O)NCC[C@H](NC(=O)[C@@H]2CCCN2S(=O)(=O)c2cc(Cl)cc(Cl)c2)C(=O)O)cc1`, the Potency result in experiment [2] is “inactive”.
With `CC1CCC2(C(=O)O)CCC3(C)C(=CCC4C5(C)CCC(O)C(C)(CO)C5CCC43C)C2C1(C)O` (stereo not drawn), the Potency result in experiment [2] was “inactive”.
Still for that read-out and setting: next, `CC(C)C(=O)OC[C@H]1O[C@H](O[C@H]2O[C@H](CO)[C@@H](O)[C@H](O)[C@H]2O)[C@H](O)[C@@H](O)[C@@H]1O`: “inactive”; `OCC(CO[C@@H]1O[C@H](CO)[C@@H](O)[C@H](O)[C@H]1O)c1ccc2c(c1)OCO2` (stereo partly drawn): “inactive”.
Still for that read-out and setting: next, `CC(C)C(NC(=O)c1ccc2ccccc2n1)C(=O)NC(CC(=O)O)C(=O)COc1c(F)cccc1F` (stereo not drawn): “inactive”; `CCC(C)C1NC(=O)C2CCCN2C(=O)C(NC(C)=O)C(C)OC(=O)C(Cc2ccc(OC)cc2)N(C)C(=O)C2CCCN2C(=O)C(C(C)C)NC1=O` (stereo not drawn) (Ac-TPIVP[NMeY](Me); ester 1-C; configuration not given here): “inactive”; `CC(C)(C)Nc1nc(Nc2ccc(C(N)=O)cc2)cc(N)c1C#N`: 2.06 µM (active).
Same read-out and setting: next, `COC(=O)C1=CO[C@@H](O[C@@H]2O[C@H](CO)[C@@H](O)[C@H](O)[C@H]2O)[C@@H]2C(CO)=CC[C@]12O`: “inactive”; `C[C@@H]1CC[C@]2(C(=O)O)CC[C@]3(C)C(=CCC4[C@@]5(C)CC[C@H](O)C(C)(C)C5C(O)C[C@]43C)[C@@H]2[C@]1(C)O` (stereo partly drawn): “inactive”; `O=[N+]([O-])c1cn2c(n1)OCC(OCc1ccc(OC(F)(F)F)cc1)C2` (stereo not drawn): “inactive”.
For the molecule `C[C@H]1Oc2cc(cnc2N)-c2c(nn(C)c2C#N)CN(C)C(=O)c2ccc(F)cc21`, the Potency result in experiment [2] was “inactive”.
`O=C1C=CC(O)(/C=C/C(=O)OC[C@H]2O[C@@H](Oc3ccc(O)cc3)[C@H](O)[C@@H](O)[C@@H]2O)C=C1`: the Potency result in experiment [2] was “inactive”.
The same measure, in the same setting: next, `CC(=O)N[C@H](Cc1ccc2ccccc2c1)C(=O)N[C@H](Cc1ccc(Cl)cc1)C(=O)N[C@H](Cc1cccnc1)C(=O)N[C@@H](CO)C(=O)N[C@@H](Cc1ccc(O)cc1)C(=O)N[C@H](CCCNC(N)=O)C(=O)N[C@@H](CC(C)C)C(=O)N[C@@H](CCCN=C(N)N)C(=O)N1CCC[C@H]1C(=O)N[C@H](C)C(N)=O` (Ac-[d2Nal][dPhe(4-Cl)][d3Pal]SY[dCit]LRP[dA]-NH2): “inactive”; `CC(C)(C)CCN1C[C@@H]2C(CNC(=O)c3cc(Cl)cc(Cl)c3)[C@@H]2C1` (stereo partly drawn): “inactive”.
In the case of `Nc1ncnc2c1nc(N)n2[C@@H]1O[C@H](CO)[C@@H](O)[C@H]1O`, the Potency in experiment [2] is 1.16 µM (active).
Still for that read-out and setting: next, `O=S(=O)(c1ccccc1)c1cnc2c(N3CCNCC3)cccc2c1`: “inactive”; `C/C1=C\C[C@]2(C)C(=O)C(O)=C([C@H](C)CO)[C@H]2C/C=C(\C)[C@@H](O)CC/C(C)=C/CC1`: “inactive”.
Regarding `CC(CCC1(O)OC2CC3C4CCC5CC(O[C@@H]6O[C@H](CO)[C@@H](O)[C@H](O)[C@H]6O[C@@H]6O[C@@H](C)[C@H](O)[C@@H](O)[C@H]6O)C(O)CC5(C)C4CCC3(C)C2C1C)CO[C@@H]1O[C@H](CO)[C@@H](O)[C@H](O)[C@H]1O` (stereo partly drawn), the activity change, negative = cytotoxicity in experiment [2] is 1.44% [at 9.29 µM].
Regarding `CC(C)Oc1ccc(C(=O)NC(CNC(=O)CN(C)C)Cc2ccc(-c3cn4cccc(C(C)O)c4n3)cc2)cc1Cl` (stereo not drawn), in experiment [2], the Potency was 6.51 µM (active).

These data come from PubChem BioAssay (NCATS).
